Among all 190,000 compounds or so, about 930 (0.49%) were called active. Some of the results follow. Results with a measured potency or affinity are listed apart. Unmarked numbers belong to inactive results.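 Rule for the calls: active = z-score of insulin promoter reporter brightness in nuclei below -3 at 5 µM, with at least 500 cells counted; inconclusive = wells with under 500 cells, flagged as toxic or sparse; inactive = the rest.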
test: insulin promoter down-regulators in MIN6 cells, imaging, high-content screening, mouse beta cells (AID 1628); conditions: MIN6 insulin promoter GFP reporter, at 5 µM, stronger effect = lower value

SMILES | z-score
CC(C)N1CCc2c(sc(NC(=O)c3ccc(S(=O)(=O)N4CCc5ccccc54)cc3)c2C(N)=O)C1 | 4.91
O=C(CCC(=O)c1ccc(F)cc1)Nc1cccc(C(F)(F)F)c1 | -5.11 (active)
CO/N=C/c1ccc(N2CCN(C(=O)c3ccc(F)cc3)CC2)c([N+](=O)[O-])c1 | -5.66 (active)
CCCCCOC(=O)C1=C(C)Nc2nnnn2C1c1ccc(OC)c(OC)c1OC (stereo unspecified) | 3.26
Cn1c(=O)n(Cc2ccccc2F)c(=O)c2c1nc1n2CCN1Cc1ccco1 | 2.8
CCOC(=O)c1sc2nc(CSc3ccccc3Cl)[nH]c(=O)c2c1C | 1.87
COc1cccc(S(=O)(=O)NCc2ccc(C(=O)Nc3ccc(Cl)c(Cl)c3)cc2)c1 | 3.13
CCCCCCN1C=CC(=C/C=C(\C#N)C(=O)OCC)C=C1 | 16.6
CC1CCc2nc3ccccc3c(C(=O)OCC(=O)N3CCc4ccccc43)c2C1 (stereo unspecified) | -7.27 (active)
CCN(CC)c1ccc(C=C(c2nnnn2-c2ccccc2)c2nnnn2-c2ccccc2)cc1 | 4.4
CC1(C#CC[N+]2(C)CCCCC2)CCC2C(O1)c1ccccc1OC2(C)C (stereo unspecified) | 3.38
CN1CC=C2C(C#N)=C(N)C(C#N)(C#N)[C@H](c3cccc(Cl)c3)C2C1 (stereo partly specified) | 15.9
CCOC(=O)C1CCN(S(=O)(=O)c2ccc3c(c2)CCCN3C(C)=O)CC1 | -4.86 (active)
COc1ccccc1NS(=O)(=O)c1cc(NC(=O)c2ccc(=O)[nH]c2)ccc1N1CCOCC1 | -4.48 (active)
Nc1ccc2c(c1)Cc1cc([N+](=O)[O-])ccc1-2 | 7.76
C/C(=N\NC(=O)c1cc(-c2cccs2)nc2ccccc12)c1ccccn1 | -6.25 (active)
N#Cc1nc(N2CCOCC2)nc(N2CCOCC2)n1 | 3.26
CC(C)N1CCc2c(sc(NC(=O)c3cc4cc([N+](=O)[O-])ccc4s3)c2C(N)=O)C1 | 7.47
COC(=O)c1cnn2c(C(F)(F)F)cc(-c3ccc(F)cc3)nc12 | 4.23
O=C(OCN1C(=O)c2ccccc2C1=O)c1ccco1 | -1.25
O=C(Nc1ccc(F)cc1)Nc1cc(OCC(F)(F)F)cc(OCC(F)(F)F)c1 | -3.21 (active)
CC1CCCCC1NC(=O)COC(=O)c1c2c(nc3ccccc13)/C(=C/c1ccco1)CC2 (stereo unspecified) | 7.1
COc1ccc(S(=O)(=O)N(C)CC(=O)Nc2ccc3c(c2)OCO3)cc1OC | -5.9 (active)
C/C(=N\S(=O)(=O)c1ccc(C)cc1)N1CCN(S(=O)(=O)c2ccccc2)C1 | 3.52

SMILES | z-score
CCC(C)(C)n1nnnc1C(c1ccccc1)N1CCN(C2CCCC2)CC1 (stereo unspecified) | -4.27 (active)
N#C/C(=C\C1=C(N2CCOCC2)C(=C\c2ccc(Cl)cc2)/CC1)C(=O)Nc1ccccc1F | 3.27
N#Cc1c2c(c(-n3cnc4ccccc43)n3c1nc1ccccc13)CCC2 | 4.79
COc1ccccc1OCc1nnc(SCC(=O)NCc2ccco2)n1-c1ccccc1 | 0.71
Cc1ccc(S(=O)(=O)N2CCCC2C(=O)N(C)Cc2cccs2)cc1 (stereo unspecified) | 4.2
CC(=O)Nc1sc(/C(C#N)=C/c2ccc(Cl)c(Cl)c2)nc1-c1ccc(C)cc1 | 17.4
Cc1cc(C)n(C(=O)CCC2COc3ccccc3O2)n1 (stereo unspecified) | 3.53
CCCCN(CC(=O)NCc1ccc(Cl)cc1)S(=O)(=O)c1ccc2c(c1)OCCO2 | -4.37 (active)
CCCc1nc2ccc(NC(C)=O)cc2c(=O)n1Cc1ccc(Cl)cc1 | 3.64
C/C(=C\c1ccccc1)CN1CCN(c2ccccc2)CC1 | 1.49
Cc1onc(-c2c(Cl)cccc2Cl)c1C(=O)NCc1ccco1 | -0.41
CCOC(=O)COc1ccc(C(=O)NC2CCCCC2)cc1 | 4.25
Cc1ccccc1NC(=S)N(CCN(C)C)C(C)c1ccccn1 (stereo unspecified) | -6.19 (active)
CCc1ccc(NC(=O)c2c(C(=O)Nc3ccccc3)sc3nc(C)cc(=O)n23)cc1 | -3.57 (active)
COc1ccc(N=c2oc3c(OC)cccc3cc2C(=O)NCc2ccco2)c(OC)c1 | -3.31 (active)
Cc1cc(NC(=O)/C(C#N)=C/c2ccc(-c3ccc(SC(F)F)cc3)o2)n(-c2ccccc2)n1 | 3.43
Cc1ccccc1C(=O)NC1CCN(C(=O)N2CCOCC2)CC1 | 1.27
COc1cc(OC)c(-c2c3cc(O)c(=O)cc-3oc3cc(O)c(O)cc23)cc1OC | 11.4
CCn1c(CN2CCCCCC2=O)nnc1SCc1cnc(-c2ccccc2)s1 | -3.13 (active)
O=C(CN1CCCCCCC1)N/N=C/c1ccc(F)cc1F | -7.88 (active)
O=C(NN=C1CCN(Cc2ccccc2)CC1)c1cc(Br)ccc1O | 1.47
COc1cc(OC)c(OC)cc1C#N | 0.13
COc1cc2c3nnc(-c4ccc(F)cc4)c-3cn(Cc3ccccc3F)c2cc1OC | 6.27
Cc1nc([N+](=O)[O-])c(Br)n1CC(=O)c1cccc([N+](=O)[O-])c1 | 2.48

SMILES | z-score
CCC(=O)N1CCCc2cc(S(=O)(=O)N3CCN(c4ccccc4F)CC3)ccc21 | -5.64 (active)
CC(C)CCn1c(CN(C)Cc2ccccc2)nc2c1c(=O)n(C)c(=O)n2C | -5.09 (active)
COc1ccc(-c2csc(NC(=O)c3ccccc3NS(=O)(=O)c3ccc(F)c(F)c3)n2)cc1 | -4.95 (active)
Cc1nnc(SCC(=O)c2cc(C)n(-c3ccc4c(c3)OCO4)c2C)s1 | -4.16 (active)
Cc1noc(C)c1CSCC(=O)N1CCN(c2ccc(F)cc2)CC1 | -3.68 (active)
Cc1cccn2c(=O)c(/C=C3\SC(=S)N(CC(C)C)C3=O)c(NCCCOC(C)C)nc12 | 12.1
O=C(Nc1ccccc1)N1CCSc2ccccc21 | -3.05 (active)
N#Cc1cc([N+](=O)[O-])ccc1N1CCCC1 | -5.65 (active)
CCCCN1C(=O)/C(=C/C=C2\N(C)c3ccccc3C2(C)C)SC1=S | 10.9
O=C(c1ccc2c(c1)OCO2)N1CCN(c2ccccn2)CC1 | -5.54 (active)
Cc1cc(-c2cccs2)c2c(N)c(C(=O)c3ccc4c(c3)OCO4)sc2n1 | 4.7
CCOC(=O)Cc1csc(SCC(=O)Nc2cccc(C#N)c2)n1 | 1.27
CC(CNC(=O)c1cncc(O)c1)NC(=O)c1cncc(O)c1 (stereo unspecified) | 3.21
Cc1cccc2sc(NC(=O)C3CCCN(S(=O)(=O)c4cccc5nonc45)C3)nc12 (stereo unspecified) | 6.61
Cn1c(C(=O)N2CCC(C(=O)N3CCN(Cc4ccc5c(c4)OCO5)CC3)CC2)cc2sccc21 | 4.67
CCN(C(=S)Nc1cccnc1)c1cccc2ccccc12 | -3.01 (active)
O=C(CN1CCN(Cc2ccc(Cl)cc2)C1=O)NCCCN1CCN(c2ccc(F)cc2)CC1 | -4.01 (active)
Cc1cc(/C=C2\SC(=S)NC2=O)c(C)n1C1CC1 | 3.04
CC(C)(C)C(=O)/C=c1\s/c(=C\c2ccc(-c3ccc([N+](=O)[O-])cc3)o2)c(=O)n1CC(=O)NC(N)=O | 17.1
Cc1ccc(NC(=O)N(Cc2ccc3c(c2)OCO3)Cc2cc3cc4c(cc3[nH]c2=O)OCCO4)cc1 | -5.39 (active)
C#CCn1c(=NC(=O)c2sc3ccccc3c2Cl)sc2cc(S(N)(=O)=O)ccc21 | -3.78 (active)
Cn1cnc2c(NCc3ccco3)ncnc21 | -0.11
CCN1CCN(C(=O)c2cn(CC)c3ccc(S(=O)(=O)N(C)C)cc3c2=O)CC1 | 2.68
O=C(Cn1cnc2c(cnn2-c2ccc(F)cc2)c1=O)N1CCCc2ccccc21 | 1.13

SMILES | z-score
C[N+](C)(C)CCCNC(=O)c1ccc(/C=N/O)nc1 | 0.8
Cc1cc(C(=O)COc2ccc(-c3nnco3)cc2)c(C)n1Cc1ccccc1 | -4.66 (active)
CCOC(=O)c1nnn(-c2nonc2N)c1-c1ccc(OC)cc1 | -5.06 (active)
Cn1ccc(=S)c2ccccc21 | 3.38
CCCCn1nnnc1SCC(=O)Nc1cccc(C)n1 | -4.7 (active)
Nc1c(C(=O)C2CC2)sc2nc(-c3cccs3)cc(C(F)(F)F)c12 | 15.5
NC(=O)c1cc2ccc(O)cc2oc1=NCc1ccccc1 | 6.96
Cc1cccc2cc(CN(Cc3cccs3)C(c3nnnn3C3CCCC3)C(C)C)c(=O)[nH]c12 (stereo unspecified) | -4.88 (active)
COc1ccc(N(CC(=O)Nc2ccccc2C(=O)NCC(C)C)S(C)(=O)=O)cc1 | -3.31 (active)
CCC(=O)NC(Nc1ncc(C)s1)(C(=O)OC)C(F)(F)F (stereo unspecified) | 0.55
COc1ccc(OC)c(C2C3CN(C(C)C)CC=C3C(C#N)=C(N)C2(C#N)C#N)c1 (stereo unspecified) | 17.1
CCNC(=S)N/N=C/c1ccc(-c2ccccc2)o1 | -3.35 (active)
Cc1c(C(=O)N2CCOCC2)[nH]c2c1C(=O)CC(c1ccccc1Cl)C2 (stereo unspecified) | -3.07 (active)
CCOC(=O)N1CCN(C(=O)CSc2ccc3nnc(CCNC(=O)c4ccc(OC)cc4)n3n2)CC1 | 3.73
CC(=O)c1n[nH]nc1Nc1nc(C)cc(C)n1 | 0.61
CC(O)c1nc2ccccc2n1CCOc1ccccc1 (stereo unspecified) | 1.64
CCn1c(=NC(=O)c2ccc(S(=O)(=O)N(C)C)cc2)sc2cccc(OC)c21 | -5.14 (active)
Cc1ccc(/C(N)=N/OC(=O)c2ccc(F)cc2)cc1 | -4.16 (active)
O=C(NCc1cccs1)c1ccc(N2CCCCC2)nc1 | 3.41
COc1cccc(NC(=O)CSc2nc3ccccc3c(=O)n2CCCC(=O)N2CCCC2)c1 | -4.63 (active)
COc1cccc2sc(NNC(=O)C3=COCCO3)nc12 | 5.68
CCCNC(=O)Cn1c(=O)/c(=C\c2ccc(-c3ccc([N+](=O)[O-])cc3)o2)s/c1=C\C(=O)C(C)(C)C | 18.3
COCCn1cc(C(=O)NCc2ccco2)c2c3ccccc3n(C)c2c1=O | 2.09
CC(C)(C)NC(=S)N/N=C\c1ccc(-c2ccc([N+](=O)[O-])cc2)o1 | 14.4
